Measured values as given in PubChem BioAssay AID641 (Vanderbilt High Throughput Screening Facility, 2007).
Screen size: about 58,000 compounds; about 3,400 (5.9%) were called active. The sample holds actives, similar compounds and a random draw of the others, so the mix is not that of the screen.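 The calls were made as follows: active = luminescence count or its row- and column-corrected plate score outside the 99.7% band of the plate's sample wells, on either side; inactive = the rest.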

These molecules were tested against D(1A) dopamine receptor (Homo sapiens) (UniProt P21728) (assay: D1 CRE-luciferase signal change, two-sided – cell-based, HEK293 D1, dopamine EC30, D1 allosteric modulator project, primary screen (AID 641)). Settings: dopamine EC30 potentiation, at 10 µM, actives deviate in either direction.
Sequence of D(1A) dopamine receptor (Homo sapiens) (P21728 whole entry, looked up): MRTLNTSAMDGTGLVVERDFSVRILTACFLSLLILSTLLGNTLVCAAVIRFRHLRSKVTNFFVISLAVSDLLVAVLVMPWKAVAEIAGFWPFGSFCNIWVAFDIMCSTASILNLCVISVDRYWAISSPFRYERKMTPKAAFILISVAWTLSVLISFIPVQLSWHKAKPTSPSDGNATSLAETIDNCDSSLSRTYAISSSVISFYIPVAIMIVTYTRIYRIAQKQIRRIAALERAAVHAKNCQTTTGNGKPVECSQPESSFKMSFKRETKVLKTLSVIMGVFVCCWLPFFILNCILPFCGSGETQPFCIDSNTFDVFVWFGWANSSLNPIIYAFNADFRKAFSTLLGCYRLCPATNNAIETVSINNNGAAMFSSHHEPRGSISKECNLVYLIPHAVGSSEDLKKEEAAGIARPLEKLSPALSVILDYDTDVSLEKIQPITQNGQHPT

Structure (SMILES) | B-score
CCOC(=O)c1sc(NC(=O)CSc2ncccn2)c(C#N)c1C | 1.81 (inactive)
Cc1cc(C(F)(F)F)nn1-c1nc(-c2ccco2)cc(C(F)(F)F)n1 | 9.17 (active)
Cc1ccc(-c2nc(COC(=O)c3c(C)noc3C)cs2)cc1 | -0.259 (inactive)
N#CCCN1CCN(S(=O)(=O)c2ccc(S(=O)(=O)NC3CCCCC3)cc2)CC1 | 3.08 (active)
Cc1cc(NC(=O)Nc2ccccc2)n(-c2ccccc2)n1 | -0.331 (inactive)
O=C(O)C1CCCN(S(=O)(=O)c2cccc3cccnc23)C1 (centres undefined) | 0.0158 (inactive)
Cn1c(=O)c2c(nc(CN3CCOCC3)n2Cc2ccccc2)n(C)c1=O | -0.887 (inactive)
COc1ncnc2sc3c(c12)CCCC3 | 5.43 (active)
Cn1cccc1C(=O)NC(=O)COC(=O)Cc1coc2ccc3ccccc3c12 | -0.19 (inactive)
COc1ccc(S(=O)(=O)N2CCN(c3ncnc4c(-c5ccccc5)nsc34)CC2)cc1 | -0.0486 (inactive)
Cn1c(=O)c2[nH]c(NCC3CCCO3)nc2n(-c2ccccc2)c1=O (centres undefined) | 2.53 (active)
O=C(O)C1CC(=O)N(Cc2cccnc2)C1 (centres undefined) | -0.0843 (inactive)
CCn1c(SCCC(C)C)nnc1-c1c[nH]c2ccccc12 | -1.04 (inactive)
CCOC(=O)C1CCCN(C(=O)c2cncc(Br)c2)C1 (centres undefined) | 0.42 (inactive)
O=S(N1CCCCCC1)C12CC3CC(CC(C3)C1)C2 (centres undefined) | -1.48 (inactive)
CCc1nnc(NC(=O)c2cccs2)s1 | -1.13 (inactive)
c1csc(-c2cn3c(n2)SCC3)c1 | -0.433 (inactive)
CCSc1nc(C)nc2c1oc1ccccc12 | 10.5 (active)
CCOC(=O)c1c(-c2ccc(C)cc2C)csc1NC(=O)CSc1nnnn1C | 0.507 (inactive)
COc1cccc2c(=O)n(CC(=O)N3CCCCCC3)ccc12 | 0.116 (inactive)
O=C1CC(N2CCN(C(c3ccccc3)c3ccccc3)CC2)C(=O)N1 (centres undefined) | -0.246 (inactive)
Nc1c(C(=O)NCc2ccccc2)nnn1Cc1cccc(Cl)c1 | 0.392 (inactive)

Structure (SMILES) | B-score
CCOC(=O)CN1C(=O)C(O)(CC(=O)c2ccccn2)c2ccccc21 (centres undefined) | -0.341 (inactive)
COc1ccc(CCn2nnnc2C(c2ccccc2)N2CCN(C)CC2)cc1OC (centres undefined) | 0.116 (inactive)
COCCNC(=O)COc1ccc(C)c(C)c1 | 0.751 (inactive)
CCN1CCN(C(=O)c2ccccc2N(C)S(=O)(=O)c2ccc(C)cc2)CC1 | 0.228 (inactive)
CCOc1ccc(N2C(=O)CC(N(O)c3ccccc3)C2=O)cc1 (centres undefined) | 0.305 (inactive)
Cc1cc(C(F)(F)F)nn1CC(=O)N1CCCC1 | 0.971 (inactive)
c1ccc(-c2noc(-c3cccs3)n2)nc1 | -6.15 (active)
O=C(OCc1ccccc1F)c1ccc2c(c1)OCCO2 | 0.452 (inactive)
CCCN1C(=O)C(NS(=O)(=O)c2ccc(N)cc2)(C(F)(F)F)C(C(=O)OC)=C1C (centres undefined) | -0.0535 (inactive)
Cc1ccc(CNC(=O)CCCNC(=O)c2ccc(Cl)cc2)n1C | -1.3 (inactive)
c1ccc(-c2[nH]ncc2-c2nc3ccccc3[nH]2)cc1 | 0.738 (inactive)
CN1CCN(c2nc3c(c(=O)[nH]c(=O)n3C)n2Cc2cccc3ccccc23)CC1 | -2.28 (inactive)
Cc1ccc(-c2noc(CCC(N)=O)n2)cc1 | -0.953 (inactive)
CCCS(=O)(=O)N1CCC(C(=O)NCCCN(C)Cc2ccccc2)CC1 | -0.981 (inactive)
N#Cc1nc(Cc2ccccc2)oc1NCCc1ccccc1 | 4.08 (active)
Cc1ccc(N2C(=O)CC(NCc3ccc4c(c3)OCO4)C2=O)cc1Cl (centres undefined) | 0.36 (inactive)
N#CC1=C(N)Oc2cc(O)ccc2C1C1CCCCC1 (centres undefined) | -0.438 (inactive)
COc1ccccc1NC(=O)CSc1nnc(Cc2cccn2C)n1-c1ccc(F)cc1 | -0.801 (inactive)
COC(=O)c1oc2ccc(Br)cc2c1NC(C)=O | 0.0355 (inactive)
COc1ccc(-c2cc(C(F)(F)F)n3nc(C(=O)N4CCOCC4)c(Cl)c3n2)cc1 | -1.29 (inactive)
COc1ccc(-c2nn(-c3ccccc3)cc2C(=O)Nc2nc(CC(C)=O)ns2)cc1 | 0.451 (inactive)
CCOC(=O)C1=C(O)CSC1=Nc1cccc(Cl)c1 | 7.94 (active)

Structure (SMILES) | B-score
CCCNS(=O)(=O)c1ccc2c(c1)CCCN2C(C)=O | -1.43 (inactive)
O=S(=O)(NCCNS(=O)(=O)c1ccccc1)c1ccccc1 | 0.231 (inactive)
COc1ccccc1N1CC(O)=C(c2nc3ccccc3s2)C1=N | -0.346 (inactive)
Cc1nnc(NC(=O)CSc2nccn2-c2cccc(C)c2C)s1 | -0.587 (inactive)
Oc1c(C(c2cccs2)N2CCN(c3ccc(F)cc3)CC2)sc2ncnn12 (centres undefined) | -1.14 (inactive)
Cn1c(=O)c2cn(-c3cccc4ccccc34)cc2n(C)c1=O | 3.56 (active)
c1nc(COc2nsnc2N2CCOCC2)cs1 | 1.59 (inactive)
CC(C)C(=O)Nc1c(C(=O)c2ccc(F)cc2)oc2ccccc12 | 1.66 (inactive)
CCCN1Cc2cccc(C(=O)NCc3ccccc3)c2C1=O | 11.5 (active)
CN(CC(=O)NC1CCCCC1)S(=O)(=O)c1cccc2cccnc12 | -1.04 (inactive)
CC1CCN(Cc2nc3c(c(=O)n(C)c(=O)n3C)n2CCc2ccccc2)CC1 | 0.377 (inactive)
COC(=O)c1sc(NC(=O)c2ccc(OC)cc2OC)nc1C | -2.64 (active)
O=C(Nc1nncs1)c1ccccc1NS(=O)(=O)c1cccs1 | -0.0134 (inactive)
CCn1cc(C(=O)NCC2COc3ccccc3O2)c2cc(OC)c(OC)cc2c1=O (centres undefined) | 5.22 (active)
CCCc1nc(N2CCN(C)CC2)c2sc(=S)n(-c3ccccc3)c2n1 | 0.374 (inactive)
CCC(=O)N1c2ccc(S(=O)(=O)CCC(=O)N3CCN(c4ccccc4)CC3)cc2CC1C (centres undefined) | 0.966 (inactive)
Cc1cc2cc(CNC(=O)c3ccc(S(=O)(=O)N4CCOCC4)cc3)ccc2[nH]1 | 0.133 (inactive)
Cc1ccc(-n2ncc3c(=O)[nH]cnc32)c(C)c1 | -0.523 (inactive)
O=C(O)c1ccc(NC(=O)c2cccs2)cc1 | 0.0162 (inactive)
CCOc1ccc2nc(NCCNS(=O)(=O)c3ccccc3)c(C#N)cc2c1 | 0.768 (inactive)
